Measured values from article PMC11006913.
Residue numbers refer to the chain shown, from its start.

Experiments:
Experiment in all cases: PBM; 200 nM protein, PBS
Settings in all cases: dsDNA, one strand shown
[1] = molecular target: T1, SIX6 (Homo sapiens, UniProt O95475 114-200, L167I)
T1 sequence: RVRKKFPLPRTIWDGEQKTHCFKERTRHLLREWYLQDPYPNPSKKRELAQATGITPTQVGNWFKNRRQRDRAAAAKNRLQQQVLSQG

[2] = molecular target: T2, SIX6 (Homo sapiens, UniProt O95475 114-200, L143V)
T2 sequence: T1 sequence with L30V, I54L

[3] = molecular target: T3, SIX6 (Homo sapiens, UniProt O95475 114-200, H141N)
T3 sequence: T1 sequence with H28N, I54L

[4] = molecular target: T4, SIX6 (Homo sapiens, UniProt O95475 114-200, T165P)
T4 sequence: T1 sequence with T52P, I54L

[5] = molecular target: T5, SIX6 (Homo sapiens, UniProt O95475 114-200, L167M)
T5 sequence: T1 sequence with I54M

[6] = molecular target: T6, SIX6 (Homo sapiens, UniProt O95475 114-200, L143M)
T6 sequence: T1 sequence with L30M, I54L

[7] = molecular target: T7, SIX6 (Homo sapiens, UniProt O95475 114-200, L143I)
T7 sequence: T1 sequence with L30I, I54L

[8] = molecular target: T8, SIX6 (Homo sapiens, UniProt O95475 114-200, T165G)
T8 sequence: T1 sequence with T52G, I54L

[9] = molecular target: T9, SIX6 (Homo sapiens, UniProt O95475 114-200, T139Q)
T9 sequence: T1 sequence with T26Q, I54L

[10] = molecular target: T10, SIX6 (Homo sapiens, UniProt O95475 114-200, T165A)
T10 sequence: T1 sequence with T52A, I54L

[11] = molecular target: T11, SIX6 (Homo sapiens, UniProt O95475 114-200, L167V)
T11 sequence: T1 sequence with I54V

[12] = molecular target: T12, SIX6 (Homo sapiens, UniProt O95475 114-200)
T12 sequence: T1 sequence with I54L

[13] = molecular target: T13, SIX6 (Homo sapiens, UniProt O95475 114-200, T165I)
T13 sequence: T1 sequence with T52I, I54L

[14] = molecular target: NKX3-2 (Homo sapiens, UniProt P78367 192-278, P234S)
NKX3-2 (Homo sapiens, UniProt P78367 192-278, P234S), sequence (P78367 192-278 P234S): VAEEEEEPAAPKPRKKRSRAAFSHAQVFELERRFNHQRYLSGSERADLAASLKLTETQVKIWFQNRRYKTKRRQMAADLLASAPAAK

[15] = molecular target: NKX3-2 (Homo sapiens, UniProt P78367 192-278)
NKX3-2 (Homo sapiens, UniProt P78367 192-278), sequence (P78367 192-278): as the sequence (P78367 192-278 P234S) above, with S43P counted along it

Sequence | binding signal [1] | binding signal [2] | binding signal [3] | binding signal [4] | binding signal [5] | binding signal [6] | binding signal [7] | binding signal [8] | binding signal [9] | binding signal [10] | binding signal [11] | binding signal [12] | binding signal [13] | binding signal [14] | binding signal [15]
GCCGCCCC | 9.02 upbm affinity estimate (log intensity, higher = more binding, comparable within an allelic series) | 9.06 upbm affinity estimate (log intensity, higher = more binding, comparable within an allelic series) | 8.99 upbm affinity estimate (log intensity, higher = more binding, comparable within an allelic series) | 9.17 upbm affinity estimate (log intensity, higher = more binding, comparable within an allelic series) | 9.05 upbm affinity estimate (log intensity, higher = more binding, comparable within an allelic series) | 9.03 upbm affinity estimate (log intensity, higher = more binding, comparable within an allelic series) | 8.92 upbm affinity estimate (log intensity, higher = more binding, comparable within an allelic series) | 9.03 upbm affinity estimate (log intensity, higher = more binding, comparable within an allelic series) | 8.98 upbm affinity estimate (log intensity, higher = more binding, comparable within an allelic series) | 9.08 upbm affinity estimate (log intensity, higher = more binding, comparable within an allelic series) | 8.99 upbm affinity estimate (log intensity, higher = more binding, comparable within an allelic series) | 8.93 upbm affinity estimate (log intensity, higher = more binding, comparable within an allelic series) | 9.05 upbm affinity estimate (log intensity, higher = more binding, comparable within an allelic series) |  | 
CTGGCGCC | 8.88 upbm affinity estimate (log intensity, higher = more binding, comparable within an allelic series) | 8.96 upbm affinity estimate (log intensity, higher = more binding, comparable within an allelic series) | 8.82 upbm affinity estimate (log intensity, higher = more binding, comparable within an allelic series) | 9.1 upbm affinity estimate (log intensity, higher = more binding, comparable within an allelic series) | 8.85 upbm affinity estimate (log intensity, higher = more binding, comparable within an allelic series) | 8.93 upbm affinity estimate (log intensity, higher = more binding, comparable within an allelic series) | 8.9 upbm affinity estimate (log intensity, higher = more binding, comparable within an allelic series) | 8.9 upbm affinity estimate (log intensity, higher = more binding, comparable within an allelic series) | 8.85 upbm affinity estimate (log intensity, higher = more binding, comparable within an allelic series) | 8.87 upbm affinity estimate (log intensity, higher = more binding, comparable within an allelic series) | 8.8 upbm affinity estimate (log intensity, higher = more binding, comparable within an allelic series) | 8.82 upbm affinity estimate (log intensity, higher = more binding, comparable within an allelic series) | 8.87 upbm affinity estimate (log intensity, higher = more binding, comparable within an allelic series) | 10.6 upbm affinity estimate (log intensity, higher = more binding, comparable within an allelic series) | 10.5 upbm affinity estimate (log intensity, higher = more binding, comparable within an allelic series)
CTCGATAC | 10.6 upbm affinity estimate (log intensity, higher = more binding, comparable within an allelic series) | 10 upbm affinity estimate (log intensity, higher = more binding, comparable within an allelic series) | 10.6 upbm affinity estimate (log intensity, higher = more binding, comparable within an allelic series) | 9.7 upbm affinity estimate (log intensity, higher = more binding, comparable within an allelic series) | 10.2 upbm affinity estimate (log intensity, higher = more binding, comparable within an allelic series) | 10.6 upbm affinity estimate (log intensity, higher = more binding, comparable within an allelic series) | 10.1 upbm affinity estimate (log intensity, higher = more binding, comparable within an allelic series) | 10.8 upbm affinity estimate (log intensity, higher = more binding, comparable within an allelic series) | 10.8 upbm affinity estimate (log intensity, higher = more binding, comparable within an allelic series) | 10.6 upbm affinity estimate (log intensity, higher = more binding, comparable within an allelic series) | 10.4 upbm affinity estimate (log intensity, higher = more binding, comparable within an allelic series) | 10.6 upbm affinity estimate (log intensity, higher = more binding, comparable within an allelic series) | 10.5 upbm affinity estimate (log intensity, higher = more binding, comparable within an allelic series) |  | 
GCAGCCGC | 8.93 upbm affinity estimate (log intensity, higher = more binding, comparable within an allelic series) | 8.9 upbm affinity estimate (log intensity, higher = more binding, comparable within an allelic series) | 8.98 upbm affinity estimate (log intensity, higher = more binding, comparable within an allelic series) | 8.93 upbm affinity estimate (log intensity, higher = more binding, comparable within an allelic series) | 9.02 upbm affinity estimate (log intensity, higher = more binding, comparable within an allelic series) | 8.94 upbm affinity estimate (log intensity, higher = more binding, comparable within an allelic series) | 8.95 upbm affinity estimate (log intensity, higher = more binding, comparable within an allelic series) | 8.95 upbm affinity estimate (log intensity, higher = more binding, comparable within an allelic series) | 9.01 upbm affinity estimate (log intensity, higher = more binding, comparable within an allelic series) | 9.01 upbm affinity estimate (log intensity, higher = more binding, comparable within an allelic series) | 8.97 upbm affinity estimate (log intensity, higher = more binding, comparable within an allelic series) | 8.98 upbm affinity estimate (log intensity, higher = more binding, comparable within an allelic series) | 9.03 upbm affinity estimate (log intensity, higher = more binding, comparable within an allelic series) |  | 
CGATATCC | 11.1 upbm affinity estimate (log intensity, higher = more binding, comparable within an allelic series) | 10.2 upbm affinity estimate (log intensity, higher = more binding, comparable within an allelic series) | 11.1 upbm affinity estimate (log intensity, higher = more binding, comparable within an allelic series) | 9.62 upbm affinity estimate (log intensity, higher = more binding, comparable within an allelic series) | 10.6 upbm affinity estimate (log intensity, higher = more binding, comparable within an allelic series) | 10.9 upbm affinity estimate (log intensity, higher = more binding, comparable within an allelic series) | 10.3 upbm affinity estimate (log intensity, higher = more binding, comparable within an allelic series) | 11.1 upbm affinity estimate (log intensity, higher = more binding, comparable within an allelic series) | 11.2 upbm affinity estimate (log intensity, higher = more binding, comparable within an allelic series) | 11 upbm affinity estimate (log intensity, higher = more binding, comparable within an allelic series) | 10.9 upbm affinity estimate (log intensity, higher = more binding, comparable within an allelic series) | 11 upbm affinity estimate (log intensity, higher = more binding, comparable within an allelic series) | 10.9 upbm affinity estimate (log intensity, higher = more binding, comparable within an allelic series) |  | 
GTATATCA | 11.2 upbm affinity estimate (log intensity, higher = more binding, comparable within an allelic series) | 10.5 upbm affinity estimate (log intensity, higher = more binding, comparable within an allelic series) | 11.3 upbm affinity estimate (log intensity, higher = more binding, comparable within an allelic series) | 9.99 upbm affinity estimate (log intensity, higher = more binding, comparable within an allelic series) | 10.9 upbm affinity estimate (log intensity, higher = more binding, comparable within an allelic series) | 11.1 upbm affinity estimate (log intensity, higher = more binding, comparable within an allelic series) | 10.5 upbm affinity estimate (log intensity, higher = more binding, comparable within an allelic series) | 11.2 upbm affinity estimate (log intensity, higher = more binding, comparable within an allelic series) | 11.2 upbm affinity estimate (log intensity, higher = more binding, comparable within an allelic series) | 11.2 upbm affinity estimate (log intensity, higher = more binding, comparable within an allelic series) | 11 upbm affinity estimate (log intensity, higher = more binding, comparable within an allelic series) | 11.1 upbm affinity estimate (log intensity, higher = more binding, comparable within an allelic series) | 11.2 upbm affinity estimate (log intensity, higher = more binding, comparable within an allelic series) |  | 
GATACCGA | 10.5 upbm affinity estimate (log intensity, higher = more binding, comparable within an allelic series) | 9.92 upbm affinity estimate (log intensity, higher = more binding, comparable within an allelic series) | 10.4 upbm affinity estimate (log intensity, higher = more binding, comparable within an allelic series) | 9.38 upbm affinity estimate (log intensity, higher = more binding, comparable within an allelic series) | 10.1 upbm affinity estimate (log intensity, higher = more binding, comparable within an allelic series) |  | 9.98 upbm affinity estimate (log intensity, higher = more binding, comparable within an allelic series) | 10.6 upbm affinity estimate (log intensity, higher = more binding, comparable within an allelic series) | 10.6 upbm affinity estimate (log intensity, higher = more binding, comparable within an allelic series) | 10.5 upbm affinity estimate (log intensity, higher = more binding, comparable within an allelic series) |  | 10.5 upbm affinity estimate (log intensity, higher = more binding, comparable within an allelic series) |  |  | 
GGCGACCC | 8.98 upbm affinity estimate (log intensity, higher = more binding, comparable within an allelic series) | 8.85 upbm affinity estimate (log intensity, higher = more binding, comparable within an allelic series) | 9.03 upbm affinity estimate (log intensity, higher = more binding, comparable within an allelic series) | 8.9 upbm affinity estimate (log intensity, higher = more binding, comparable within an allelic series) | 8.99 upbm affinity estimate (log intensity, higher = more binding, comparable within an allelic series) | 9.09 upbm affinity estimate (log intensity, higher = more binding, comparable within an allelic series) | 8.97 upbm affinity estimate (log intensity, higher = more binding, comparable within an allelic series) | 9.01 upbm affinity estimate (log intensity, higher = more binding, comparable within an allelic series) | 9.15 upbm affinity estimate (log intensity, higher = more binding, comparable within an allelic series) | 9.04 upbm affinity estimate (log intensity, higher = more binding, comparable within an allelic series) | 8.91 upbm affinity estimate (log intensity, higher = more binding, comparable within an allelic series) | 9.01 upbm affinity estimate (log intensity, higher = more binding, comparable within an allelic series) | 9.02 upbm affinity estimate (log intensity, higher = more binding, comparable within an allelic series) |  | 
GATATCCA | 11.1 upbm affinity estimate (log intensity, higher = more binding, comparable within an allelic series) | 10.3 upbm affinity estimate (log intensity, higher = more binding, comparable within an allelic series) | 11 upbm affinity estimate (log intensity, higher = more binding, comparable within an allelic series) | 9.81 upbm affinity estimate (log intensity, higher = more binding, comparable within an allelic series) | 10.7 upbm affinity estimate (log intensity, higher = more binding, comparable within an allelic series) | 10.9 upbm affinity estimate (log intensity, higher = more binding, comparable within an allelic series) | 10.3 upbm affinity estimate (log intensity, higher = more binding, comparable within an allelic series) | 11.1 upbm affinity estimate (log intensity, higher = more binding, comparable within an allelic series) | 11 upbm affinity estimate (log intensity, higher = more binding, comparable within an allelic series) | 11 upbm affinity estimate (log intensity, higher = more binding, comparable within an allelic series) | 10.9 upbm affinity estimate (log intensity, higher = more binding, comparable within an allelic series) | 10.9 upbm affinity estimate (log intensity, higher = more binding, comparable within an allelic series) | 10.8 upbm affinity estimate (log intensity, higher = more binding, comparable within an allelic series) |  | 
